From PubChem BioAssay AID1259417 (TB Discovery Research, Infectious Disease Research Institute, 2018) come the findings set out here.

The campaign covered roughly 1,100 compounds. About 760 (69%) were called active. No rule for the calls is given here. So high a share suggests a set chosen from earlier hits. Some of the results follow.

The assay is described as follows: M. tuberculosis growth inhibition, HTS (AID 1259417).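 Also: bacteria grown with compound for 5 days at 37 °C.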 Particulars: stronger effect = higher value, concentration not given here.
The mark [1] stands for this setting: M. tuberculosis DsRed fluorescence growth inhibition.
Where [2] appears, read: M. tuberculosis growth inhibition.

In the case of `Cc1ccc(C(=O)N2CCN(c3ccc(NC(=O)COc4c(C)cc(C)cc4Br)cc3)CC2)cc1`, the inhibition is, setting by setting: under setting [1], -0.254% (inactive); under setting [2], -20.4%.
Taken in the same sequence, the figures for `COc1ccc(CC2SC(=NN=Cc3ccccc3O)NC2=O)cc1` (stereo not given) were 98.1% (active) and 97.1%.
On to `CCOC(=O)COc1ccc2c3c(c(=O)oc2c1)CCCCC3`, for which the inhibition was 42.8% (active) under setting [1] and 74.2% under setting [2].
On to `OC(COc1ccc2ccccc2c1)CN1CCCN(CC(O)COc2ccc3ccccc3c2)CC1` (stereo not given), for which the inhibition under setting [1] is 37.5% (active) and the inhibition under setting [2] is 79.7%.
`O=S(=O)(Nc1cc(Br)c(O)c2ccccc12)c1ccc(F)cc1`: the inhibition was 3.24% (inactive) under setting [1] and -11.2% under setting [2].
For the compound `COc1ccc(C(C)(C)C)cc1NC(=S)Nc1ccc(Cl)c(Cl)c1`, the inhibition was 0.0351% (inactive) under setting [1] and -14.6% under setting [2].
Taken in the same sequence, the figures for `CCCOc1ccc(C2Oc3ccc(Br)cc3C=C2[N+](=O)[O-])cc1OC` (stereo not given) were 10.3% (active) and 37.5%.
Regarding `O=C(Nc1nnc(-c2ccc(Cl)cc2)o1)c1ccccc1Br`, the inhibition is 12.4% (active) under setting [1] and 44.2% under setting [2].
`Cc1cc(C)cc(Nc2cc(C)nc3c(-c4ccccc4)cnn23)c1`: the inhibition runs as follows: under setting [1], 5.66% (inactive); under setting [2], 21.5%.
`Cc1cc(NS(=O)(=O)c2ccc(NC(=O)c3ccc(C(C)(C)C)cc3)cc2)no1`: the inhibition was 19.1% (inactive) under setting [1] and 12.2% under setting [2].
As for `CC(C)(C)c1ccc(OCCN2C(=O)C(=O)c3cc(Br)ccc32)cc1`, the inhibition by setting is: under setting [1], -0.55% (inactive); under setting [2], -12%.
Take `c1ccc2cc3nc4c(ccc5ccccc54)nc3cc2c1`: the inhibition by setting is: under setting [1], 97.7% (active); under setting [2], 99%.
With `O=C(Nc1nnc(-c2ccc(Cl)cc2)o1)c1ccccc1F`, the inhibition under setting [1] is 82% (active) and the inhibition under setting [2] is 89.7%.
Turning to `NC(=O)c1c(NC(=O)c2c(F)c(F)c(F)c(F)c2F)sc2c1CCCCCC2`, the inhibition under setting [1] was 43.3% (active) and the inhibition under setting [2] worked out at 78.9%.
Consider `NC(=O)c1c(NC(=O)c2cc3ccccc3oc2=O)sc2c1CCCCCC2`, for which the inhibition runs as follows: under setting [1], 3.53% (inactive); under setting [2], -10.8%.
As for `O=C(CSc1nnc(-c2ccccc2Br)o1)N1CCc2ccccc2C1`, the inhibition under setting [1] was 24.1% (active) and the inhibition under setting [2] was determined as 31.3%.
Consider `Cn1nc([N+](=O)[O-])nc1Sc1ncnn1-c1ccccc1`, for which the inhibition by setting is: under setting [1], 97.1% (active); under setting [2], 95%.
Taken in the same sequence, the figures for `O=C(CCOc1ccccc1)Nc1nnc(-c2cc(Cl)ccc2Cl)o1` were 1.59% (inactive) and -1.65%.
`COC(=O)CSc1nnc(NC(=O)c2ccc(C(C)(C)C)cc2)s1`: the inhibition by setting is: under setting [1], 99.1% (active); under setting [2], 98.3%.
Taken in the same sequence, the figures for `Cc1cc(=O)[nH]c(-n2nc(C)cc2C)n1` were 91.4% (active) and 94.9%.
For `O=c1oc(-c2ccccc2)cc(Cl)c1Cl`, the inhibition under setting [1] was 61.6% (active) and the inhibition under setting [2] is 74%.
Take `CC(C)(C)c1ccc(C(=O)Nc2ccc(S(=O)(=O)Nc3nccs3)cc2)cc1Br`: the inhibition runs as follows: under setting [1], 1.5% (inactive); under setting [2], -12.7%.
Taken in the same sequence, the figures for `CCOC(=O)c1c(C)n(C)c2ccc(OC(C)C(=O)OC)cc12` (stereo not given) were 3.6% (inactive) and 19.3%.
Taken in the same sequence, the figures for `O=C(Nc1ccn(Cc2ccc(Cl)cc2)n1)c1ccc2c(c1)OCO2` were 100% (active) and 99.3%.
Taken in the same sequence, the figures for `CC(C)(C)c1cc(Cl)ccc1OCCn1ccnc1` were 90.4% (active) and 95%.
Take `CCCC1(O)CC(c2ccc(Cl)cc2)NC(c2ccc(Cl)cc2)C1C` (stereo not given): the inhibition was 8.53% (inactive) under setting [1] and -21.7% under setting [2].
Turning to `Cc1ccc(C(=O)Nc2sc(C)c(C)c2C(N)=O)cc1I`, the inhibition is, setting by setting: under setting [1], 3.89% (inactive); under setting [2], -13.1%.
As for `CCn1c(NCc2c(O)ccc3ccccc23)nc2ccccc21`, the inhibition runs as follows: under setting [1], 77.8% (active); under setting [2], 89%.
As for `CCCCC(=O)Nc1nnc(-c2ccc3c(c2)CCCC3)o1`, the inhibition is, setting by setting: under setting [1], 25.2% (active); under setting [2], 57.9%.
As to `O=C(NCC1COc2ccccc2O1)c1ccc(NC(=O)C2COc3ccccc3O2)cc1` (stereo not given), the inhibition by setting is: under setting [1], 0.302% (inactive); under setting [2], -8.66%.
Consider `O=C(Oc1c(Cl)cc(Cl)c2cccnc12)c1cc(S(=O)(=O)N2CCCCC2)ccc1Cl`, for which the inhibition under setting [1] is 98.6% (active) and the inhibition under setting [2] was 99.4%.
In the case of `COc1cccc(-n2nnnc2S(=O)(=O)Cc2ccccc2)c1`, the inhibition runs as follows: under setting [1], 100% (active); under setting [2], 101%.
For `Cc1ccc(-c2nnc3sc(Cc4ccccc4)nn23)cc1`, the inhibition by setting is: under setting [1], 100% (active); under setting [2], 99.4%.
Taken in the same sequence, the figures for `CN1CCN(C(=S)NC(=O)c2ccc(-c3ccccc3)cc2)CC1` were 0.913% (inactive) and -8%.
Taken in the same sequence, the figures for `CCOC(=O)c1c(NC(=O)c2c(F)c(F)c(F)c(F)c2F)sc(C(N)=O)c1C` were 98.6% (active) and 99.4%.
With `Cc1ccccc1C(=O)Nc1nnc(-c2ccc(F)cc2)o1`, the inhibition is, setting by setting: under setting [1], 75.4% (active); under setting [2], 84.5%.
As for `COC(=O)COc1ccc(NC(=O)c2ccc3c(c2)C(=O)N(C(C)(C)C)C3=O)cc1`, the inhibition is, setting by setting: under setting [1], 69.9% (active); under setting [2], 88.2%.
In the case of `O=C(CSc1nnc(SCc2cccc3ccccc23)s1)Nc1ccccc1F`, the inhibition is 3.26% (active) under setting [1] and 43.1% under setting [2].
Turning to `Cn1ccnc1C(O)c1cc(C(C)(C)C)c(O)c(C(C)(C)C)c1` (stereo not given), the inhibition was 22.8% (inactive) under setting [1] and 28.3% under setting [2].
Take `C=CCNc1nnc(Sc2ncccc2[N+](=O)[O-])s1`: the inhibition is, setting by setting: under setting [1], 97.9% (active); under setting [2], 98.2%.
In the case of `Cc1ccc(-c2nnc(NC(=O)c3ccccc3Cl)o2)c(C)c1`, the inhibition runs as follows: under setting [1], 24.1% (active); under setting [2], 62.8%.
As for `CN(C)c1ccc(Nc2ncnc3ccc(Br)cc23)cc1`, the inhibition is 100% (active) under setting [1] and 99.4% under setting [2].
In the case of `COC(=O)CSc1nc(N2CCCCC2)c2c(c1C#N)CCCC2`, the inhibition under setting [1] is 26.1% (active) and the inhibition under setting [2] was 78.9%.
Taken in the same sequence, the figures for `Cc1c(Cc2ccc(Cl)cc2)c(NCCCN(C)C)n2c(nc3ccccc32)c1C#N` were 14.4% (inactive) and -9.38%.
With `CCCCSc1ccc(NCCC(=O)c2ccco2)cc1`, the inhibition reads like this: under setting [1], 29.9% (active); under setting [2], 60.7%.
For `CCCn1nnnc1NC(=O)c1cccs1`, the inhibition was 18.2% (inactive) under setting [1] and 29.4% under setting [2].
Consider `CC(C)COc1ccc(-c2nn(-c3ccccc3)cc2C(=O)Nc2nccs2)cc1`, for which the inhibition was 2.38% (inactive) under setting [1] and -24.1% under setting [2].
Taken in the same sequence, the figures for `O=C1CC(c2ccc(Cl)cc2)CC2=C1C(c1ccc(C(F)(F)F)cc1)Nc1ccccc1N2` (stereo not given) were -1.45% (inactive) and -10.1%.
For the compound `Cc1cc(-c2csc(Nc3ccc(S(N)(=O)=O)cc3)n2)ccc1F`, the inhibition is 12% (inactive) under setting [1] and 9.99% under setting [2].
As to `CCc1cccc2sc(N(CCCn3ccnc3)C(=O)C=Cc3cccs3)nc12`, the inhibition by setting is: under setting [1], 97.8% (active); under setting [2], 99.1%.
As for `OCCOCCNc1nc(Nc2cccc(F)c2)nc2c1cnn2-c1ccccc1`, the inhibition under setting [1] was -4.23% (inactive) and the inhibition under setting [2] was 4.68%.
On to `CCOc1cccc(C(=O)Nc2sc3c(c2C(N)=O)CCC3)c1`, for which the inhibition reads like this: under setting [1], -0.558% (inactive); under setting [2], -34.5%.
Take `CC(=O)c1ccc(NCCC(=O)c2ccco2)cc1`: the inhibition is 17.6% (active) under setting [1] and 59.4% under setting [2].
Taken in the same sequence, the figures for `Cc1c(OC(=O)c2ccccc2Cl)ccc2c1CCCC2` were 7.92% (inactive) and 16.4%.
As for `CCCC(=O)Nc1cccc(-c2nc3ccccc3c(=O)o2)c1`, the inhibition was 29.1% (active) under setting [1] and 52% under setting [2].
Taken in the same sequence, the figures for `Cc1ccc(Nc2nc(N3CCN(C)CC3)nc(N)c2[N+](=O)[O-])cc1C` were 61.4% (active) and 61.7%.
`N#CC(=CNc1ccccc1)c1nc2ccccc2[nH]1`: the inhibition is 34.4% (active) under setting [1] and 48.7% under setting [2].
Turning to `COc1ccc(C(=O)C(CN2CCOCC2)c2ccccc2)cc1` (stereo not given), the inhibition under setting [1] was 42.8% (active) and the inhibition under setting [2] came out at 77%.
As to `COc1ccc(C(=O)Nc2nnc(C3=COCCO3)o2)cc1`, the inhibition was -1.74% (inactive) under setting [1] and -16.2% under setting [2].
Consider `O=C(Nc1nnc(-c2ccccc2)o1)c1ccco1`, for which the inhibition is, setting by setting: under setting [1], 20.9% (active); under setting [2], 32.7%.
As for `Oc1ccccc1-c1n[nH]c(/C=C/c2ccc(Cl)cc2)n1`, the inhibition under setting [1] was 2.06% (inactive) and the inhibition under setting [2] is -29.9%.
`Clc1ccc(OCCCn2ccnc2)cc1Cl`: the inhibition was 98.6% (active) under setting [1] and 99.3% under setting [2].
Taken in the same sequence, the figures for `O=C(Nc1nnc(-c2ccc(Cl)s2)o1)c1ccc([N+](=O)[O-])o1` were 95.4% (active) and 87.9%.
Taken in the same sequence, the figures for `O=C(Nc1nnc(-c2ccc(F)cc2)o1)c1ccc(Br)s1` were 66.4% (active) and 78.5%.
For `CCn1ccnc1CN(C)Cc1cn(-c2ccc(C)cc2)nc1-c1cccc(C)c1`, the inhibition was 14.8% (inactive) under setting [1] and 8.21% under setting [2].

As usually defined, the inhibition is the drop in the measured response relative to a control, in per cent.
